Experimental data reported in PubChem BioAssay (NCI).
About 79,000 compounds went through this panel and 15% of them were active in at least one assay; those are over-represented in the sample as a whole. Values without a mark were called inactive. Active and inactive are the calls of the source. Rule as the data show it: active = growth inhibition above about 70%; inactive = the rest.

Key:
[1] = NCI Yeast Anticancer Drug Screen. Data for the rad50 strain (AID 155);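 also: 0% = growth of vehicle-only cultures of the same strain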; conditions: S. cerevisiae rad50 strain growth inhibition; at 50.0 µM; active compounds read high
In short: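 Compounds were tested on a yeast strain with an engineered DNA damage repair alteration; the reported value is growth inhibition normalised to vehicle treatment.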

[2] = NCI Yeast Anticancer Drug Screen. Data for the mec2-1 strain (AID 157); conditions: S. cerevisiae mec2-1 strain, at 50.0 µM, active compounds read high
In short: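 Strain: mec2-1 (DNA repair/cell cycle alteration). Compound exposure, then growth measured; inhibition expressed relative to vehicle.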

[3] = NCI Yeast Anticancer Drug Screen. Data for the sgs1 mgt1 strain (AID 161);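 also: 0% = growth of cultures given vehicle only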; conditions: S. cerevisiae sgs1 mgt1 strain, at 50.0 µM, active compounds read high
In short: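 Read-out: growth inhibition vs vehicle controls. Cells: mutant yeast strain deficient in DNA damage repair.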

[4] = NCI Yeast Anticancer Drug Screen. Data for the cln2 rad14 strain (AID 165);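 also: 0% = growth equal to vehicle treated cultures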; conditions: S. cerevisiae cln2 rad14 strain, at 50.0 µM, active compounds read high
In short: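 Compounds are applied to the cln2 rad14 yeast strain, and growth is then compared with that of vehicle-treated cultures to give inhibition.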

[5] = NCI Yeast Anticancer Drug Screen. Data for the bub3 strain (AID 167); conditions: S. cerevisiae bub3 mutant strain, at 50.0 µM, active compounds read high
In short: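 Growth of a checkpoint-deficient yeast mutant is measured after compound exposure. Values represent inhibition relative to vehicle.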

[6] = NCI Yeast Anticancer Drug Screen. Data for the mlh1 rad18 strain (AID 175); conditions: S. cerevisiae mlh1 rad18 strain growth inhibition; at 50.0 µM; active compounds read high
In short: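 Read-out is yeast growth inhibition, calculated against vehicle-only controls. The compound was applied to a strain engineered with DNA damage repair alterations.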

Cc1ccc(/C=N/n2c(Cc3ccccc3)n[nH]c2=O)cc1
growth inhibition [1]: 16.9% | growth inhibition [2]: 5.1% | growth inhibition [3]: 3.65% | growth inhibition [4]: 11.8% | growth inhibition [5]: 4.25% | growth inhibition [6]: 25.6%

CN(C)CCCNc1nc(Cl)nc2nc(-c3ccccc3)c(-c3ccccc3)nc12
growth inhibition [1]: 50.2% | growth inhibition [2]: 31% | growth inhibition [3]: 60.5% | growth inhibition [4]: 36% | growth inhibition [5]: 28.9% | growth inhibition [6]: 61.2%

Cc1[nH]nc2c(=O)n(N)nnc12
growth inhibition [1]: 18.4% | growth inhibition [2]: 7.3% | growth inhibition [3]: 0.35% | growth inhibition [4]: -16.9% | growth inhibition [5]: -15.8% | growth inhibition [6]: 26.4%

COC(=O)c1cc([N+](=O)[O-])cc2ccccc12
growth inhibition [1]: 35.8% | growth inhibition [2]: -24.6% | growth inhibition [3]: 19.1% | growth inhibition [4]: 11.3% | growth inhibition [5]: 23.1% | growth inhibition [6]: 0.65%

CCOC(=O)c1c(O)csc1N
growth inhibition [1]: 7.85% | growth inhibition [2]: 5.45% | growth inhibition [3]: 3.8% | growth inhibition [4]: -16.9% | growth inhibition [5]: -20.6% | growth inhibition [6]: 10.7%

CN(C)C(=S)S(=O)(=O)c1ccc([N+](=O)[O-])cc1
growth inhibition [1]: 26.8% | growth inhibition [2]: 14.7% | growth inhibition [3]: 23.6% | growth inhibition [4]: -7.4% | growth inhibition [5]: 31.6% | growth inhibition [6]: 92.3% (active)

CC(C)(c1ccccc1)c1ccc(Oc2ccc(C#N)c(C#N)c2)cc1
growth inhibition [1]: -27.2% | growth inhibition [2]: -7.6% | growth inhibition [3]: -14% | growth inhibition [4]: 3.3% | growth inhibition [5]: -35.8% | growth inhibition [6]: -21.6%

CC(C)(C)OC(=O)c1c2ccccc2cc2ccccc12
growth inhibition [1]: 21.9% | growth inhibition [2]: 12.4% | growth inhibition [3]: 14% | growth inhibition [4]: 14.2% | growth inhibition [5]: 12.1% | growth inhibition [6]: 10.3%

OCc1ccccc1
growth inhibition [1]: 37% | growth inhibition [2]: 19.2% | growth inhibition [3]: 0.1% | growth inhibition [4]: -14.7% | growth inhibition [5]: 29.4% | growth inhibition [6]: 26.1%

CCC(c1ccc(CN(C)C)c(O)c1)C(CC)c1ccc(CN(C)C)c(O)c1 (configuration not stated)
growth inhibition [1]: 5.7% | growth inhibition [2]: 1.35% | growth inhibition [3]: -11.4% | growth inhibition [4]: -12.9% | growth inhibition [5]: -2.55% | growth inhibition [6]: 2.75%

Oc1ccccc1C=NCCCN=Cc1ccccc1O
growth inhibition [1]: 12.4% | growth inhibition [2]: 0.25% | growth inhibition [3]: 36.5% | growth inhibition [4]: 15.5% | growth inhibition [5]: 48.8% | growth inhibition [6]: 21.5%

Nc1cc2c(cc1Br)-c1c(C(=O)O)cccc1C2=O
growth inhibition [1]: -20% | growth inhibition [2]: 9.3% | growth inhibition [3]: -2.4% | growth inhibition [4]: 7.1% | growth inhibition [5]: 11.2% | growth inhibition [6]: -13.1%

COC(=O)C(C#N)(CCC(=O)c1ccccc1)CCC(=O)c1ccccc1
growth inhibition [1]: 13.3% | growth inhibition [2]: 17.3% | growth inhibition [3]: 10.2% | growth inhibition [4]: -8.65% | growth inhibition [5]: 17.8% | growth inhibition [6]: 9.8%

COC(=O)C(=O)/C(=C\N1C(=O)CC(=O)NC1=S)C(=O)c1ccc([N+](=O)[O-])cc1
growth inhibition [1]: 17.9% | growth inhibition [2]: -0.4% | growth inhibition [3]: 9.6% | growth inhibition [4]: 1.5% | growth inhibition [5]: -5.25% | growth inhibition [6]: 6%

C=C1C(=O)OC2(C)CCC1CC1OC1(C)CC/C=C(\C)CCC2OC(C)=O (configuration not stated)
growth inhibition [1]: -3.95% | growth inhibition [2]: -6.55% | growth inhibition [3]: 17.4% | growth inhibition [4]: 8.25% | growth inhibition [5]: -3% | growth inhibition [6]: 7.85%

Cc1cc2c3ccccc3n(C)c2c2c1C(=O)c1ccccc1C2=O
growth inhibition [1]: 15.8% | growth inhibition [2]: 28% | growth inhibition [3]: 3.3% | growth inhibition [4]: 5.45% | growth inhibition [5]: 17.4% | growth inhibition [6]: 11.2%

COc1ccc(/C=C/C(=O)C(C)(C)CN(C)CCN(C)C)cc1
growth inhibition [1]: -36% | growth inhibition [2]: -7.25% | growth inhibition [3]: -23.9% | growth inhibition [4]: -7.65% | growth inhibition [5]: -5.25% | growth inhibition [6]: -8.45%

Cc1[nH]nc(N)c1C(N)=O
growth inhibition [1]: 5.2% | growth inhibition [2]: 2.5% | growth inhibition [3]: 26.6% | growth inhibition [4]: 1.2% | growth inhibition [5]: 0.85% | growth inhibition [6]: 5.85%

Cc1cc(=O)c(CO)n[nH]1
growth inhibition [1]: 8.75% | growth inhibition [2]: 15.2% | growth inhibition [3]: 3.7% | growth inhibition [4]: 6.8% | growth inhibition [5]: 3.45% | growth inhibition [6]: 19.5%

CC/C(C)=N/C(=O)NN
growth inhibition [1]: -20.1% | growth inhibition [2]: 8.75% | growth inhibition [3]: -16.2% | growth inhibition [4]: 19.3% | growth inhibition [5]: 35.5% | growth inhibition [6]: 20.3%

Cc1nc(N)c(N2CCN(CN)CC2)c(=O)[nH]1
growth inhibition [1]: -35.2% | growth inhibition [2]: 7.1% | growth inhibition [3]: -5.85% | growth inhibition [4]: 21.6% | growth inhibition [5]: 25.9% | growth inhibition [6]: -38%

Cc1cc(N(CCOS(C)(=O)=O)CCOS(C)(=O)=O)ccc1C=Nc1ccc(C(=O)O)c(O)c1
growth inhibition [1]: 82.8% (active) | growth inhibition [2]: 86.8% (active) | growth inhibition [3]: 46% | growth inhibition [4]: 77.5% (active) | growth inhibition [5]: 19.2% | growth inhibition [6]: 88% (active)

C=CCOC(C)n1c(C)cc(=O)n(C(C)OCC=C)c1=O (configuration not stated)
growth inhibition [1]: -56.6% | growth inhibition [2]: -26.8% | growth inhibition [3]: -46.6% | growth inhibition [4]: -38.5% | growth inhibition [5]: -44.9% | growth inhibition [6]: -29.8%

CN(C)Cc1cc(C(=O)/C=C/c2ccccc2Cl)cc(CN(C)C)c1O
growth inhibition [1]: -47% | growth inhibition [2]: -22.6% | growth inhibition [3]: -27.4% | growth inhibition [4]: -43.9% | growth inhibition [5]: 3.9% | growth inhibition [6]: -31.1%

C=C1CN(CCc2ccccc2)C(=S)S1
growth inhibition [1]: 55.6% | growth inhibition [2]: 19.1% | growth inhibition [3]: 22.4% | growth inhibition [4]: 3.65% | growth inhibition [5]: 1.35% | growth inhibition [6]: 11.4%

CN(C)Cc1cccc(-c2ccccc2)c1O
growth inhibition [1]: 21.8% | growth inhibition [2]: -4.9% | growth inhibition [3]: 12% | growth inhibition [4]: -15.8% | growth inhibition [5]: 5.3% | growth inhibition [6]: 17.2%

CCCCCC(=O)C(C)(c1nc2nnc(NC(=O)Nc3ccc(Cl)cc3)n2[nH]c1=O)c1nc2nnc(NC(=O)Nc3ccc(Cl)cc3)n2[nH]c1=O
growth inhibition [1]: -42.8% | growth inhibition [2]: -21.6% | growth inhibition [3]: -24.3% | growth inhibition [4]: -45% | growth inhibition [5]: -38.8% | growth inhibition [6]: -32.5%

CC1c2c(Cl)nc3ccccc3c2Oc2c1c(Cl)nc1ccccc21
growth inhibition [1]: 7.05% | growth inhibition [2]: 5.1% | growth inhibition [3]: -6.05% | growth inhibition [4]: 18.3% | growth inhibition [5]: 5.1% | growth inhibition [6]: 22.1%

C/C=N\n1c(C)c(C#N)c(C#N)c1N
growth inhibition [1]: 8.6% | growth inhibition [2]: 10.2% | growth inhibition [3]: -23.6% | growth inhibition [4]: -14.1% | growth inhibition [5]: -21.7% | growth inhibition [6]: -35.5%

COc1ccc(NC(=S)NNC(=O)c2nsc3ccccc23)cc1
growth inhibition [1]: 32.5% | growth inhibition [2]: 9.85% | growth inhibition [3]: 20.8% | growth inhibition [4]: 7.35% | growth inhibition [5]: -0.8% | growth inhibition [6]: -0.15%

CCCCCCCCCCCCCCCCO
growth inhibition [1]: -14.4% | growth inhibition [2]: -14.2% | growth inhibition [3]: -13.6% | growth inhibition [4]: -16.3% | growth inhibition [5]: -15.2% | growth inhibition [6]: -12.4%

CCOC(=O)C/C(O)=C(\N=Nc1nc[nH]c1C(N)=O)C(=O)OCC
growth inhibition [1]: 1.2% | growth inhibition [2]: 23.7% | growth inhibition [3]: -9.9% | growth inhibition [4]: -1.8% | growth inhibition [5]: 16.1% | growth inhibition [6]: -0.65%

COc1ccc(OC2OC(CO)C(OCc3ccccc3)C(OCc3ccccc3)C2OCc2ccccc2)cc1 (configuration not stated)
growth inhibition [1]: 5.6% | growth inhibition [2]: -11.7% | growth inhibition [3]: -11.7% | growth inhibition [4]: 2.4% | growth inhibition [5]: -33.6% | growth inhibition [6]: -42.8%

Fc1cccc2c1Cc1ccccc1-2
growth inhibition [1]: 5.75% | growth inhibition [2]: -8.65% | growth inhibition [3]: -21.3% | growth inhibition [4]: -58.7% | growth inhibition [5]: -1.85% | growth inhibition [6]: 17.3%

c1ccc2scnc2c1
growth inhibition [1]: 21.2% | growth inhibition [2]: 7.25% | growth inhibition [3]: 13.7% | growth inhibition [4]: -24.5% | growth inhibition [5]: 29.2% | growth inhibition [6]: 37.2%

CC(=O)NNc1nc(C)c(C(/C=C/c2ccccc2O)=N/NC(=O)c2ccncc2)s1
growth inhibition [1]: 6.9% | growth inhibition [2]: 5.5% | growth inhibition [3]: 16.1% | growth inhibition [4]: 26.6% | growth inhibition [5]: 17.5% | growth inhibition [6]: 22.2%

COC(=O)NCc1nc2cc3c[nH][nH]c3cc2n1
growth inhibition [1]: -8.15% | growth inhibition [2]: 0.05% | growth inhibition [3]: 14.9% | growth inhibition [4]: -16% | growth inhibition [5]: 11.6% | growth inhibition [6]: 11.2%
